Hits are enriched below; roughly 0.21% of the tested compounds scored in any of these assays.
Bim-Bfl-1 = inhibitors of Bim binding to Bfl-1, primary screen, biochemical, multiplexed, bead-based flow cytometry. Bcl-2-related protein A1 (Homo sapiens), Q16548. Bim-Bfl-1 binding inhibition. inhibition, % at 10 µM. 0.12% of 190,000 active. AID 1008, 2008
Bcl-W Bim block = inhibitors of Bim binding to Bcl-W, primary screen, biochemical, multiplexed, bead-based flow cytometry. Bcl-2-like protein 2 (Homo sapiens), Q92843. Bim peptide-Bcl-W binding. inhibition, % at 10 µM. 0.02% of 190,000 active;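 note: higher means less fluorescent Bim peptide bound to Bcl-W beads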
Bim-Bcl-2 = inhibitors of Bim-Bcl-2 binding, primary screen, biochemical, multiplexed, human Bcl-2 family | 0.06% of 190,000 active | Bead-based flow cytometry, Bim peptide-Bcl-2 binding | inhibition, % at 10 µM | AID 950, 2007; in the data active = inhibition above about 40%
Furin inh = human furin inhibitors, primary screen, biochemical, fluorescence intensity. 0.061% of 220,000 active. inhibition, % at 20 µM or 30 µM. purified furin, fluorogenic substrate cleavage; in the data active = inhibition above about 25%
Target sequence (P09958 108-714 limits assumed): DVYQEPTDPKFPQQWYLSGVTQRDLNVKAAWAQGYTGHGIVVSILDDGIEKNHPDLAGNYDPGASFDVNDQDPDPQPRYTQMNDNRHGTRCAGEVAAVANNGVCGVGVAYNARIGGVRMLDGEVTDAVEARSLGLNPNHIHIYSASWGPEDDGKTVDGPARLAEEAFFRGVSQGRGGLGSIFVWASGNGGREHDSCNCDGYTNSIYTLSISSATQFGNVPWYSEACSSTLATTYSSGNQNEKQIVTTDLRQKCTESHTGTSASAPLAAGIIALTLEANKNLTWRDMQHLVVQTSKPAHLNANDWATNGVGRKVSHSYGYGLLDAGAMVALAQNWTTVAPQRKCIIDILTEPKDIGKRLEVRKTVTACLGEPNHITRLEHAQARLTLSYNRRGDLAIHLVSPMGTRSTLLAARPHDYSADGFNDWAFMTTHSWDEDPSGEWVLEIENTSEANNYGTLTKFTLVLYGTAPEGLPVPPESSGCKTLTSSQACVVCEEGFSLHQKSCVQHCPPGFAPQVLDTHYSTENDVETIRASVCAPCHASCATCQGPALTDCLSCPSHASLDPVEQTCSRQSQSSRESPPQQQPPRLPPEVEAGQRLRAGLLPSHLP
Bim-Bcl-XL = inhibitors of Bim-Bcl-XL binding, primary screen, biochemical, multiplexed, bead flow cytometry, human Bcl-XL | Bcl-2-like protein 1 (Homo sapiens), Q07817 | Bim peptide-Bcl-XL binding, fluorescence | inhibition, % at 10 µM | 0.04% of 190,000 active | AID 1007, 2008
Bcl-B Bim block = inhibitors of Bim-Bcl-B binding, primary screen, biochemical, multiplexed, human Bcl-2 family; Bcl-2-like protein 10 (Homo sapiens), Q9HD36; bead-based flow cytometry, Bim peptide-Bcl-B binding; inhibition, % at 10 µM; 0.073% of 190,000 active
Hits are given with their value. Cut-off read from the data, not from the text of the source, unless noted: active = inhibition above about 40%.

How did CCCCCCc1cc2cc(C(=O)NCc3ccccc3)c(=N)oc2cc1O do in these assays?
Bim-Bfl-1: inactive; Bcl-W Bim block: inactive; Bim-Bcl-2: inactive; Furin inh: inactive; Bim-Bcl-XL: inactive; Bcl-B Bim block: inactive

Results for CNCCOc1ccccc1OC(C)C ?
Bim-Bfl-1: inactive; Bcl-W Bim block: inactive; Bim-Bcl-2: inactive; Furin inh: inactive; Bim-Bcl-XL: inactive; Bcl-B Bim block: inactive

Results for CCCCC(C(=O)OCC)C(N)Cc1ccc(F)cc1 (centres undefined) ?
Bim-Bfl-1: inactive; Bcl-W Bim block: inactive; Bim-Bcl-2: 58; Furin inh: inactive; Bim-Bcl-XL: 83; Bcl-B Bim block: 76

How did NNC(=O)[C@@H]1C[C@@H]1c1ccccc1 do in these assays?
Bim-Bfl-1: inactive; Bcl-W Bim block: inactive; Bim-Bcl-2: inactive; Furin inh: inactive; Bim-Bcl-XL: inactive; Bcl-B Bim block: inactive

How did Cc1nc2ccc(NC(=O)c3cc([N+](=O)[O-])cc([N+](=O)[O-])c3Cl)cc2s1 do in these assays?
Bim-Bfl-1: 52.0; Bcl-W Bim block: inactive; Bim-Bcl-2: inactive; Furin inh: inactive; Bim-Bcl-XL: inactive; Bcl-B Bim block: inactive

How did COc1cc2[nH]c(=S)nc(NCCc3ccc(S(N)(=O)=O)cc3)c2cc1OC do in these assays?
Bim-Bfl-1: inactive; Bcl-W Bim block: inactive; Bim-Bcl-2: inactive; Furin inh: inactive; Bim-Bcl-XL: 55; Bcl-B Bim block: inactive

What do the screens show for `CCC(=O)N(CC)C1=C(O)c2ccccc2C(=O)C1=O`?
Bim-Bfl-1: 52.0; Bcl-W Bim block: inactive; Bim-Bcl-2: inactive; Furin inh: inactive; Bim-Bcl-XL: inactive; Bcl-B Bim block: inactive

What do the screens show for `NC(=O)c1c(NC(=O)C2CCCO2)sc2c1CCCC2` (centres undefined)?
Bim-Bfl-1: inactive; Bcl-W Bim block: inactive; Bim-Bcl-2: inactive; Furin inh: inactive; Bim-Bcl-XL: 42.0; Bcl-B Bim block: inactive

Results for COc1cc(/C=N/Nc2nn3cnnc3c3ccccc23)ccc1O ?
Bim-Bfl-1: inactive; Bcl-W Bim block: inactive; Bim-Bcl-2: inactive; Furin inh: inactive; Bim-Bcl-XL: 42; Bcl-B Bim block: inactive

How did CCC(/C=C1\Sc2ccc(OC)cc2N1CC)=C\c1sc2ccc(OC)cc2[n+]1CCCS(=O)(=O)[O-] do in these assays?
Bim-Bfl-1: inactive; Bcl-W Bim block: inactive; Bim-Bcl-2: inactive; Furin inh: inactive; Bim-Bcl-XL: inactive; Bcl-B Bim block: inactive

Results for O=C1Nc2ccc([N+](=O)[O-])cc2OC1CCN1CCN(Cc2ccccc2)CC1 (centres undefined) ?
Bim-Bfl-1: inactive; Bcl-W Bim block: inactive; Bim-Bcl-2: inactive; Furin inh: inactive; Bim-Bcl-XL: inactive; Bcl-B Bim block: inactive

What do the screens show for `CCC(CC)NC(=O)Nc1ccccc1C(F)(F)F`?
Furin inh: inactive

What do the screens show for `CCC(=O)N(C1=C(NC)C(=O)c2ccccc2C1=O)C(C)C`?
Bim-Bfl-1: inactive; Bcl-W Bim block: inactive; Bim-Bcl-2: inactive; Furin inh: inactive; Bim-Bcl-XL: inactive; Bcl-B Bim block: inactive

Results for O=C(NC1CCCC1)C1CC1c1ccccc1 (centres undefined) ?
Bim-Bfl-1: inactive; Bcl-W Bim block: inactive; Bim-Bcl-2: inactive; Furin inh: 25; Bim-Bcl-XL: inactive; Bcl-B Bim block: inactive

What do the screens show for `O=C1c2ccccc2-c2onc3ccc(NCCCn4ccnc4)c1c23`?
Bim-Bfl-1: 79.0; Bcl-W Bim block: 94.0; Bim-Bcl-2: 88.0; Furin inh: inactive; Bim-Bcl-XL: 100.0; Bcl-B Bim block: 92.0

How did COc1ccc(CN2CCC(CO)(Cc3cccc(C(F)(F)F)c3)CC2)cc1Cn1cccn1 do in these assays?
Bim-Bfl-1: inactive; Bcl-W Bim block: inactive; Bim-Bcl-2: inactive; Furin inh: inactive; Bim-Bcl-XL: inactive; Bcl-B Bim block: inactive

What do the screens show for `Cc1sc(NC(=O)Cn2cnnn2)nc1-c1ccc(Cl)cc1`?
Bim-Bfl-1: 53; Bcl-W Bim block: inactive; Bim-Bcl-2: 84; Furin inh: inactive; Bim-Bcl-XL: inactive; Bcl-B Bim block: 67

How did COc1ccc(C(C(=O)NC(C)(C)C)N(C(=O)CNC(=O)c2cccs2)c2ccc(NC(C)=O)cc2)cc1OC (centres undefined) do in these assays?
Bim-Bfl-1: inactive; Bcl-W Bim block: inactive; Bim-Bcl-2: inactive; Furin inh: inactive; Bim-Bcl-XL: inactive; Bcl-B Bim block: inactive

What do the screens show for `Cc1[nH]nc(SCC(=O)NCc2ccc(F)cc2)c1[N+](=O)[O-]`?
Bim-Bfl-1: inactive; Bcl-W Bim block: inactive; Bim-Bcl-2: inactive; Furin inh: inactive; Bim-Bcl-XL: 42; Bcl-B Bim block: inactive

How did COc1ccc(-c2csc(C3=C(O)CN(CCCN4CCCC4=O)C3=N)n2)cc1OC do in these assays?
Bim-Bfl-1: inactive; Bcl-W Bim block: inactive; Bim-Bcl-2: inactive; Furin inh: inactive; Bim-Bcl-XL: inactive; Bcl-B Bim block: inactive

Results for COc1cc2[nH]c(=S)nc(NCCc3ccc(C)cc3)c2cc1OC ?
Bim-Bfl-1: inactive; Bcl-W Bim block: inactive; Bim-Bcl-2: inactive; Furin inh: inactive; Bim-Bcl-XL: inactive; Bcl-B Bim block: inactive

How did COc1ccc(N(C)C(=O)c2ccc3snnc3c2)cc1 do in these assays?
Bim-Bfl-1: inactive; Bcl-W Bim block: inactive; Bim-Bcl-2: inactive; Furin inh: inactive; Bim-Bcl-XL: inactive; Bcl-B Bim block: inactive

How did O=C(c1ccccc1NS(=O)(=O)c1ccc(Br)s1)N1CCCC1 do in these assays?
Bim-Bfl-1: 49.0; Bcl-W Bim block: inactive; Bim-Bcl-2: inactive; Furin inh: inactive; Bim-Bcl-XL: inactive; Bcl-B Bim block: inactive

What do the screens show for `CC(=O)N1CCN(Cc2nc3cc(NC(=O)c4cccc(Br)c4)ccc3n2C)CC1`?
Furin inh: inactive

What do the screens show for `COc1cc2[nH]c(=S)nc(Nc3ccc(NC(C)=O)cc3)c2cc1OC`?
Bim-Bfl-1: inactive; Bcl-W Bim block: inactive; Bim-Bcl-2: inactive; Furin inh: inactive; Bim-Bcl-XL: 50; Bcl-B Bim block: inactive

How did O=C(Nc1cccc(Cn2cccn2)c1)c1cc2c(s1)CCCC2 do in these assays?
Bim-Bfl-1: inactive; Bcl-W Bim block: inactive; Bim-Bcl-2: inactive; Furin inh: 25.7; Bim-Bcl-XL: inactive; Bcl-B Bim block: inactive

What do the screens show for `CCOC(=O)c1cc(C)sc1/N=C/C1C(=O)CC(C)(C)CC1=O`?
Bim-Bfl-1: inactive; Bcl-W Bim block: inactive; Bim-Bcl-2: inactive; Furin inh: 26; Bim-Bcl-XL: inactive; Bcl-B Bim block: inactive

What do the screens show for `COC(=O)C1=C(C)NC(=S)NC1c1ccc(-c2cc(Cl)ccc2Cl)o1` (centres undefined)?
Furin inh: inactive

What do the screens show for `CCN1CCN(C2=CC3=CC(=C(C#N)C#N)CCC3CC2)CC1` (centres undefined)?
Bim-Bfl-1: inactive; Bcl-W Bim block: inactive; Bim-Bcl-2: inactive; Furin inh: 27.6; Bim-Bcl-XL: inactive; Bcl-B Bim block: inactive

Bioassay records (PubChem)
